Drawing on PubChem BioAssay (Tox21), this text covers outcome and fluorescence, % of fluorescent control for 40 compounds.

Structures are written as SMILES. Unmarked numbers belong to inactive results. Active and inactive are the calls of the source. Calls follow the shape of the dose curve; as a rule, active = well fitted curve in the direction sought with a large enough effect in the repeat runs; inconclusive = weak or mixed curves; inactive = flat fitted curve, though single readings scatter.
% is scaled to controls: 0 for no effect and ±100 for the full control effect.

The nature of the experiment: qHTS assay to test for compound auto fluorescence at 590 nm (red) in HEK293 cell free culture (AID 720683). The following applies: cell-free medium autofluorescence, Ex540/Em590 red; series mostly up to 91.3 µM. The text has this:
U.S. Tox21 Program National Center for Advancing Translational Sciences [NCATS] NIH Chemical Genomics Center [NCGC] U.S. Environmental Protection Agency [EPA] National Institutes of Environmental Health Sciences [NIEHS] National Toxicology Program [NTP] U.S. Food and Drug Administration [FDA] Tox21 Assay Overview: Compound auto fluorescence often interferes with screening of the compound library against various biological targets and signaling pathways. Some of these compounds may have fluorophoric properties. Such properties may interfere with the assay outputs resulting in false positives and/or negatives. To decrease such complications and ensure the compound activities are relevant in terms of biological response, the Tox21 10K compound library was screened for auto fluorescence. From the fluorophores used as reporter signals in our screening assays, the auto fluorescence equivalencies of compounds against three fluorophores have been evaluated: Triamterene, Fluorescein and Rose Bengal sodium for blue, green and red fluorescence, respectively. The fluorescence intensities were measured using Excitation/Emission wavelengths at 405/460nm, 485/535nm and 540/590nm for blue, green and red labels, respectively. This assay includes the red fluorescence data.
Tox21 Assay Protocol Summary: 5 uL of culture medium (DMEM containing 10% FBS) per well was dispensed into black wall/clear bottom 1536-well plates using a Multidrop Combi Dispenser (ThermoFisher Scientific, Waltham, MA). After 23 nL compound or DMSO vehicle was transferred into assay plate by a pintool work station (Kalypsys, San Diego, CA), fluorescence intensities in the assay plates were measured by an Envision (PerkinElmer, Shelton, CT) plate reader using three labels for measuring blue, green and red fluorescence at […] 460, 535 and 590nm respectively.
(In qHTS, concentration-response curves come from the screen itself.)
On to `O=C1C=CC(=O)O1`, for which the compound was classed as inactive.

Regarding `O=C1Nc2ccc([N+](=O)[O-])cc2C1=O`, the result was inactive.

Turning to `CCCCC(CC)COC(=O)COc1cc(Cl)c(Cl)cc1Cl` (stereo not given), the call was inactive.

Regarding `CC(=O)N[C@@H](CC(C)C)C(=O)O`, the outcome was inactive.

For `CO[C@@]1(NC(=O)CSCC#N)C(=O)N2C(C(=O)O)=C(CSc3nnnn3C)CS[C@@H]21`, the compound was called inactive.

For the compound `Nc1cccc(S(=O)(=O)O)c1`, the outcome was inactive.

With `CCN(CC)C(=O)N(CC)CC`, the compound was called inactive.

As for `OCC(CBr)(CBr)CBr`, the call was inactive.

As for `CCOC(=O)[C@H](CCc1ccccc1)N[C@@H](C)C(=O)N1Cc2cc(OC)c(OC)cc2C[C@H]1C(=O)O`, the compound was called inactive.

With `Cc1ccc([N+](=O)[O-])c(N)c1`, the outcome was inactive.

Take `CN(C)CC[C@@H](c1ccc(Cl)cc1)c1ccccn1`: the call was inactive.

On to `CC1=C2[C@H](/C=C(\C)C(=O)O)CC[C@@H](C)[C@H]2CC1`, for which the outcome was inactive.

Regarding `CCC(=O)Nc1ccc(O)cc1`, the compound was called inactive.

`C1CCOC1`: the result was inactive.

With `COc1cc2c(cc1N)oc1ccccc12`, the outcome was inactive.

With `NC1=NCC2c3ccccc3Cc3ccccc3N12` (stereo not given), the compound was classed as inactive.

Consider `CCOc1ccc2nc(N)sc2c1`, for which the result was inactive.

On to `COC(=O)c1ccc(OC)cc1`, for which the compound was called inactive.

For the compound `CN(C)CCOc1ccccc1Cc1ccccc1`, the compound was classed as inactive.

Regarding `O=C(O)[C@@H](O)[C@H](O)[C@H](O)[C@@H](O)C(=O)O`, the call was inactive.

Consider `CC(C)(C)c1ccc(OC(=O)c2ccccc2O)cc1`, for which the outcome was inactive.

As to `CCC/C=C/CO`, the result was inactive.

With `CC(C)C(=O)OC/C=C/c1ccccc1`, the result was inactive.

As for `COc1nc(C)nc(NC(=O)NS(=O)(=O)c2ccccc2OCCCl)n1`, the outcome was inactive.

In the case of `CCOc1ccccc1N`, the result was inactive.

On to `Cc1ccc(C=O)s1`, for which the call was inactive.

Regarding `C=CCCCCCCCCO`, the result was inactive.

With `CC(C)C[C@H](NC(=O)OCC1c2ccccc2-c2ccccc21)C(=O)O`, the outcome was inactive.

In the case of `CN(C)C(=O)NC1(c2ccccc2)CCN(CCC[C@]2(c3ccc(Cl)c(Cl)c3)CCCN(C(=O)c3ccccc3)C2)CC1`, the fluorescence, % of fluorescent control is -0.159% [at 18.6 µM].

As for `C=CC(C)(O)CC/C=C(\C)CCC=C(C)C` (stereo not given), the compound was classed as inactive.

For `Cc1cc(NS(=O)(=O)c2ccc(N)cc2)nc(C)n1`, the call was inactive.

For `Oc1ccccc1F`, the compound was classed as inactive.

Take `O=C1CCCCC1C1CCCCC1` (stereo not given): the compound was called inactive.

`CC(C)CC(=O)OCc1ccccc1`: the compound was classed as inactive.

On to `OC[C@H]1O[C@@H](O[C@H]2[C@H](O)[C@@H](O)[C@H](O)O[C@@H]2CO)[C@H](O)[C@@H](O)[C@H]1O`, for which the call was inactive.

Consider `Cn1cnc2c(F)c(Nc3ccc(Br)cc3Cl)c(C(=O)NOCCO)cc21`, for which the compound was called inactive.

`CC1=C(CC(=O)O)c2cc(F)ccc2/C1=C\c1ccc(S(C)(=O)=O)cc1`: the call was inactive.

As to `CCCC1CCC(=O)O1` (stereo not given), the outcome was inactive.

Regarding `Nc1ccc(Oc2ccc(N)c(N)c2)cc1`, the call was inactive.

Consider `Cc1ccc([N+](=O)[O-])cc1Cl`, for which the call was inactive.
